Reference: PubChem BioAssay (NCI)
The panel holds about 83,000 compounds, 20% with a hit somewhere; the sample as a whole holds those more often.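 Interpretation: 100, growth as untreated; towards 0, rising growth inhibition; 0, no net growth; 0 to -100, cell death. Compounds scoring below 10 were considered active.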 Activity calls are given as the source filed them.

Each molecule was assayed on SK-OV-3 ovarian (assay: NCI-60 one-dose screen, 48 h (100 = growth as untreated, 0 = no growth, -100 = all killed)). Details: 10 µM unless noted.

Row | Structure (SMILES) | growth
1 | COc1ccc(Cn2cc3c(c2-c2ccccc2)CCc2cnoc2-3)cc1OC | 8.39% (active)
2 | Cc1ccc2c(O)c(O)cc(NC(C)CCCN)c2n1 (stereo not given) | 102% (inactive)
3 | CC(C)(C)c1ccc([I+]c2ccc(C(C)(C)C)cc2)cc1 | 30.3% (inactive)
4 | COC(=O)/C(Br)=C/c1c[nH]c2ccc(Br)cc12 | 92% (inactive)
5 | COC(=O)c1ccc2[nH]c(O)c(C(=Nc3ccc(N(C)C(=O)CN4CCN(C)CC4)cc3)c3cccc(OC)c3)c2c1 | -0.652% (active)
6 | C#CCCCCCCC[C@@H]1OC(=O)[C@H]([C@@H](C)CC)NC(=O)[C@@H]([C@@H](C)CC)NC(=O)CC(=O)[C@@H]1C | 102% (inactive)
7 | COC(=O)c1ccc2[nH]c(O)c(C(=Nc3ccc(N(C)C(=O)CN4CCN(C)CC4)cc3)c3ccc(C)cc3)c2c1 | -12.2% (active)
8 | COC(=O)C(C)[C@H]1CC[C@@H]2[C@]1(C)CC=C1[C@]23C=C[C@]2(C[C@@H](OC(C)=O)CC[C@]12C)C(C(=O)OC)C3C(=O)OC (stereo not given in full) | 111% (inactive)
9 | Cc1nc2c(nnn2-c2ccccc2)c2nc(-c3ccccc3)oc(=O)c12 | 115% (inactive)
10 | CC(O)C(N)=O (stereo not given) | 110% (inactive)
11 | Nc1nc2c(c3cnccc13)C(c1cccc(Cl)c1)Cc1cnccc1-2 (stereo not given) | 32% (inactive)
12 | CC(=O)OCC1O[C@@H](OC(C)=O)[C@@H](NC(=O)NS(=O)(=O)c2ccccc2)C(OC(C)=O)[C@@H]1OC(C)=O (stereo not given in full) | 113% (inactive)
13 | CCOC(=O)c1ccc2n1CCCc1cnc(NC(C)=O)nc1-2 | 106% (inactive)
14 | CCCCCCCCCCCCCCCCCC1=NCCN1CCNC(C)=O | 107% (inactive)
15 | Clc1ccc(N/N=C(/c2ccccc2)c2ccccn2)nc1 | 26.5% (inactive)
16 | COc1ccc(-n2nnnc2-c2cn[nH]c2C(F)(F)F)cc1 | 103% (inactive)
17 | COc1cc2ncnc(-n3ncc4cc(NC(=O)Nc5ccc(Cl)c(Cl)c5)ccc43)c2cc1OC | -24.9% (active)
18 | CCOC(=O)c1c(C)oc2ncnc(Nc3ccc(C(=O)NCCc4ccccc4)cc3)c12 | 85.6% (inactive)
19 | CC(=O)/C(=C/c1ccc(-c2ccccc2)cc1)C(=O)c1ccccc1 | 95.4% (inactive)
20 | N=C(N)c1ccc(-c2ccc(-c3ccc(F)cc3)s2)cc1 | -80% (active)

Row | Structure (SMILES) | growth
21 | NC(=O)CC(NC(=O)COc1ccc(Cl)cc1Cl)C(=O)O (stereo not given) | 110% (inactive)
22 | Cc1nc(NC(=O)NC2CCCCC2)sc1C(=O)NN | 116% (inactive)
23 | CCOC(=O)C1=C(C(F)(F)F)NC(=S)NC1CN1C(=O)c2ccccc2C1=O (stereo not given) | 117% (inactive)
24 | NC(=O)c1c(Nc2ccccc2)nn2cc(-c3nc4ccccc4s3)c(N)nc12 | 94.8% (inactive)
25 | O=C(/C=C/c1ccc(Br)cc1)c1ccccc1 | 111% (inactive)
26 | Cc1c(O)c(N=Nc2ccc(C(=O)O)c(O)c2)c2ccccc2c1O | 95.5% (inactive)
27 | COc1ccc2c(c1)/C(=C/c1c(-c3cc(OC)c(OC)c(OC)c3)nc3sccn13)C(=O)N2 | 106% (inactive)
28 | CCOC(=O)c1cc(C(=O)c2ccc(Br)cc2)n2cc(C)cc(C)c12 | 86.2% (inactive)
29 | COc1cccc(Cn2cc3c(c2)-c2oncc2CC3)c1 | 1.4% (active)
30 | CCCCCSc1ccc2nc(NC(=O)OCC)sc2c1 | 39.1% (inactive)
31 | COc1ccc(C2C3(C#N)C(N)=NC(=C(C#N)C#N)C23C#N)cc1OC (stereo not given) | 109% (inactive)
32 | CCCCCCCCCCCCCCCC[n+]1cccc(C#N)c1 | 100% (inactive)
33 | CC(C)OC(=O)c1ccc2n1CCCc1cnc(Nc3ccccc3)nc1-2 | 97% (inactive)
34 | COc1cc(Cn2ccc3c2-c2oncc2CC3)cc(OC)c1 | 24.6% (inactive)
35 | COC(=O)c1ccc(C(=Nc2ccc(N(C)C(=O)CN3CCN(C)CC3)cc2)c2c(O)[nH]c3ccc(C(=O)OC)cc23)cc1 | 0.753% (active)
36 | COc1cccc2c1nc1cccc(OC)c1[n+]2[O-] | 29% (inactive)
37 | CC(=O)NNC(=O)c1sc(NC(C)=O)nc1C | 92.6% (inactive)
38 | CCOC(=O)NNc1[nH]c(-c2ccc(OC)cc2)cc1C#N | 111% (inactive)
39 | COc1cc(N)c2nccc(C)c2c1OC | 108% (inactive)
40 | CCOC(=O)c1c2c(cn1Cc1ccccc1)-c1oncc1CC2 | 109% (inactive)
